We go through 57 compounds from PubChem BioAssay AID504848 (National Center for Advancing Translational Sciences (NCATS), 2011).

Screen size: about 2,300 compounds; about 1,400 (61%) were called active. About 29% were inconclusive and are not listed. Calls follow the shape of the dose curve; as a rule, active = well fitted inhibition curve with a large enough effect; inconclusive = small, poorly fitted or top-dose-only effect, or effect the other way; inactive = no such curve, though single readings can be large or run the other way. So high a share suggests a set chosen from earlier hits. This is one part of the list.
% is scaled to controls: 0 for no effect and ±100 for the full control effect; potency is read from the fitted curve at half-maximal effect.

The assay can be described thus: Confirmation screen for delayed death inhibitors of the malarial parasite plastid, 96 hour incubation. Also: nearly all actives have a fitted effect of over 60% in size. Conditions: P. falciparum luciferase growth in erythrocytes; series mostly up to 28.7 µM; activity change, negative = inhibition: at the top concentration. The gist of the method:
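Two-generation (96 h, 37 C) exposure of P. falciparum carrying an integrated firefly luciferase reporter in erythrocytes, 0.1% parasitemia and 2% hematocrit final, Albumax-supplemented RPMI. Luminescence decrease measures growth inhibition.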
For `Cc1[nH]c(=O)c(C(=O)/C=C/c2ccccc2)c2c1CCCC2`, the Potency was 4.47 µM (active). Turning to `O=C(Nn1c(-c2ccccc2)nc2ccccc2c1=O)c1ccco1`, the “activity change, negative = inhibition” value is 22.9% (inactive).

In the case of `Cc1ccc(C(=O)NCCn2ccc3ccccc32)cc1[N+](=O)[O-]`, the “activity change, negative = inhibition” value is -13.4% (inactive). For the compound `CCOc1cc(/C=C2/C(=O)ON=C2C)ccc1OCc1ccccc1`, the “activity change, negative = inhibition” value is 4.29% (inactive). For the compound `O=C(CSc1nc2ccccc2n1-c1ccccc1)Nc1ncc(Cl)cc1Cl`, the Potency is 10 µM (active). Still for that read-out and setting: to `O=C(Cn1c(=O)oc2ccc(Cl)cc21)NC1CCCCC1` belongs 10 µM (active); to `CCN(CC)C(=O)CSc1nc(COc2ccccc2)nc2ccccc12`, 11.2 µM (active). `Cc1cc(C(=O)N(C)CC2CCCN(CCc3ccc(F)cc3)C2)c(C)o1` (configuration not stated): the Potency was 14.1 µM (active). For the compound `CC(C)N1CCC(N2CCN(Cc3ccc(-c4ccc(Cl)cc4)o3)CC2CCO)CC1` (configuration not stated), the Potency was 5.01 µM (active). For the compound `CCOC(=O)C1CCN(c2cc3c(cc2NC(=O)c2ccccc2Cl)n(C)c(=O)n3C)CC1`, the Potency was 7.94 µM (active).

`CC1=NNC(=O)/C1=C\c1cn(-c2ccccc2)nc1-c1cccs1`: the Potency was 5.62 µM (active). In the case of `COCCn1c(=NC(=O)/C=C/c2ccccc2)sc2cc(NC(C)=O)ccc21`, the Potency was 7.94 µM (active).

Consider `CN(CCCNC(=O)c1ccc(CS(=O)c2ccc(Br)cc2)o1)Cc1ccccc1` (configuration not stated), for which the Potency is 1.78 µM (active). In the case of `Cc1cc(NC(=O)COC(=O)c2c(Cl)cccc2Cl)no1`, the “activity change, negative = inhibition” value was -11.4% (inactive). On to `Cc1cc(Sc2nnc(/N=C/N(C)C)s2)c2ccccc2n1`, for which the Potency is 7.08 µM (active). Consider `Cc1cc(C)cc(-n2c(N)c(C(=O)Nc3c(C)n(C)n(-c4ccccc4)c3=O)c3nc4ccccc4nc32)c1`, for which the Potency was 3.16 µM (active). Same read-out and setting: the same measure for `O=S(=O)(c1ccc(F)cc1)N1CCN(c2nc(-c3ccc(F)cc3)cs2)CC1`: 11.2 µM (active); for `CN(C)S(=O)(=O)c1ccc(NCC2COc3ccccc3O2)c([N+](=O)[O-])c1` (configuration not stated): 12.6 µM (active). In the case of `CC(C)=N/N=C1/NC(=O)C(Cc2ccccc2)S1` (configuration not stated), the Potency is 7.94 µM (active). Still for that read-out and setting: the same measure for `COc1cc2c(cc1OC)CN(CC(=O)Nc1ccc(S(=O)(=O)N3CCCC3)cc1)CC2`: 15.8 µM (active). Regarding `O=C(O)CCc1ccc(-c2ccccc2)n1-c1ccc(C(=O)O)cc1`, the “activity change, negative = inhibition” value was 0.286% (inactive).

In the case of `CCCCCCCn1c(=O)c(C(=O)OC)c(N)c2ccccc21`, the Potency is 6.31 µM (active).

With `CCc1c(C(=O)NC2CCCc3ccccc32)[nH]c(C)c1C(C)=O` (configuration not stated), the “activity change, negative = inhibition” value is -14.9% (inactive). Regarding `Cc1nn(-c2ccccc2)c(C)c1/C=N/n1c(-c2ccccc2Br)n[nH]c1=S`, the Potency is 11.2 µM (active). Same read-out and setting: to `Cc1ccc(C)c(/C=C/C(=O)c2ccccc(=O)c2O)c1` belongs 11.2 µM (active); to `O=C(NC1CC1)C1=C[C@@H](C2CCCCC2)C[C@@H](OCc2ccc(CO)cc2)O1`, 10 µM (active). On the same count and under the same terms, to `O=C(NC1CCCCC1)c1ccc(CS(=O)Cc2ccccc2Cl)o1` (configuration not stated) belongs 12.6 µM (active); to `Cc1c(O)ccc2c(CN(C)Cc3ccccc3)cc(=O)oc12`, 12.6 µM (active). Same read-out and setting: the same measure for `O=C1c2cccc3cc([N+](=O)[O-])cc(c23)C(=O)N1CCN1CCCC1`: 12.6 µM (active). For the compound `COc1ccc(/C=C/C(=O)c2ccc(C(=O)/C=C/c3ccc(OC)c(OC)c3)cc2)cc1OC`, the “activity change, negative = inhibition” value is -104% (inactive). Consider `COc1ccc(Cl)cc1C(=O)Nc1ccncc1`, for which the Potency is 12.6 µM (active). On to `O=C(c1cc(COc2ccc(F)cc2Cl)on1)N1CCN(C2CCCCC2)C(=O)C1`, for which the Potency is 11.2 µM (active). Turning to `COC(=O)c1c(-n2c(C)cc(C=O)c2C)sc2c1CCCC2`, the Potency is 12.6 µM (active). On the same count and under the same terms, the same measure for `Cc1nn2c(Nc3ccccc3)c3c(nc2c1-c1ccccc1)CCC3`: 14.1 µM (active); for `CCN(CC)C(=O)C1CCCN(C(=O)c2cc(COc3ccc4ncccc4c3)on2)C1` (configuration not stated): 11.2 µM (active); for `CCN1C(=O)c2ccccc2Sc2ccc(C(=O)NCCCN3CCCCC3)cc21`: 10 µM (active). Turning to `Cc1ccc(C(=O)c2cc([N+](=O)[O-])ccc2N2CCOCC2)c(C)c1`, the Potency was 14.1 µM (active). For the compound `O=C(COc1cc2oc(=O)c3c(c2cc1Cl)CCC3)NCC(O)c1ccccc1` (configuration not stated), the Potency was 8.91 µM (active). As to `COc1ccc2nc3oc(C(=O)NCc4cccs4)cc3cc2c1`, the Potency is 2.24 µM (active). Same read-out and setting: to `Cn1c(CCN2CCCC2)nc2cc(NS(=O)(=O)c3ccc(Cl)cc3)ccc21` belongs 6.31 µM (active). Still for that read-out and setting: to `COc1ccc(Cc2nc3ccc(C(=O)NCCc4ccccn4)cc3o2)cc1OC` belongs 11.2 µM (active); to `Cc1nn(C(C)C(=O)Nc2ccccc2Cl)c(=O)c2nn(-c3ccccc3)c(C)c12` (configuration not stated), 10 µM (active).

As to `CN(CCOc1ccccc1)C(=O)C1CCC(=O)N(CCN2CCOCC2)C1` (configuration not stated), the “activity change, negative = inhibition” value was 4.57% (inactive). As to `O=C(c1ccco1)N1CCN(C2c3ccccc3-c3ccccc32)CC1`, the Potency was 12.6 µM (active). In the case of `CC[C@@H](C(=O)[C@@H](C)[C@@H](O)[C@H](C)CCc1ccc(C)c(O)c1C(=O)O)[C@H]1O[C@](CC)([C@H]2CC[C@](O)(CC)[C@H](C)O2)C[C@@H]1C`, the Potency is 0.631 µM (active). Take `NC(=O)COc1ccc(C(=O)/C=C2/C(=O)Nc3ccccc32)cc1`: the “activity change, negative = inhibition” value was -10.3% (inactive). For the compound `COc1cc(/C=C/C(=O)c2ccc(C)cc2)ccc1OCC#N`, the Potency was 12.6 µM (active). Regarding `Cn1nc([N+](=O)[O-])nc1Sc1nnc(-c2ccccc2)o1`, the Potency was 11.2 µM (active). Still for that read-out and setting: to `CCN1C(=O)[C@@H]2Cc3c([nH]c4ccccc34)C(c3ccc(OC)cc3)N2C1=S` (some centres not stated) belongs 11.2 µM (active); to `CO[C@@H]1[C@@H](OC2OC(C)C(OC3CC(C)(O)C(OC(=O)CC(C)C)C(C)O3)C(N(C)C)C2O)[C@@H](CC=O)C[C@@H](C)C(=O)/C=C\C2O[C@H]2C[C@@H](C)OC(=O)C[C@H]1OC(C)=O` (some centres not stated), 1.78 µM (active). As to `Cc1ccc(CN2CCC(n3nccc3NC(=O)c3ccccc3C)CC2)o1`, the Potency is 12.6 µM (active). For the compound `Cn1nnnc1Sc1ncnc2scc(-c3ccc[nH]3)c12`, the Potency was 11.2 µM (active). On the same count and under the same terms, the same measure for `COc1ccccc1N1CCN(CCCCN2C(=O)C3CCCCN3C2=O)CC1` (configuration not stated): 12.6 µM (active). With `CC(C)(C(=O)N[C@H](CO)c1ccccc1)C(=O)N[C@H](CO)c1ccccc1`, the “activity change, negative = inhibition” value was -4.34% (inactive). For the compound `COCCNC(=O)c1cccc(OC2CCN(Cc3cccc(SC)c3)CC2)c1`, the Potency is 12.6 µM (active). For `COc1ccc(/C=C2\CN(Cc3ccccc3)C/C(=C\c3ccc(OC)c(O)c3)C2=O)cc1O`, the Potency is 0.708 µM (active).

As for `Cc1ccc(-n2c(SCC(=O)Nc3ncc(Cl)cc3Cl)nc3ccccc32)cc1`, the Potency was 11.2 µM (active).
